Screening results from PubChem BioAssay.
CHT inh – human CHT choline transport inhibition. Q9GZV3. CHT-expressing cells, membrane potential dye, choline response; stronger effect = lower value. AID 488975. hit rate 0.86% among 310,000. B-score at 10 µM;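 active = B-score over 3 SD under the library average, and starting fluorescence ratio not unusually high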;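 also: choline stimulus applied at its EC90 after an EC20 pre-addition; B-score computed on integrated fluorescence ratio after choline addition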
PGE2 EP2 inh – inhibitors of human EP2 prostaglandin E2 receptor; P43116; C6 glioma cells expressing human EP2, cAMP TR-FRET; cells stimulated with saturating PGE2; inhibition, % at 25 µM; hit rate 0.52% among 260,000; AID 1422;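 active = percent inhibition above 40 after rounding to a whole number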;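 also: rat C6 glioma host cells with rolipram phosphodiesterase inhibitor present; the protocol text gives 20 µM as final concentration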
Target sequence (P43116 whole entry, looked up): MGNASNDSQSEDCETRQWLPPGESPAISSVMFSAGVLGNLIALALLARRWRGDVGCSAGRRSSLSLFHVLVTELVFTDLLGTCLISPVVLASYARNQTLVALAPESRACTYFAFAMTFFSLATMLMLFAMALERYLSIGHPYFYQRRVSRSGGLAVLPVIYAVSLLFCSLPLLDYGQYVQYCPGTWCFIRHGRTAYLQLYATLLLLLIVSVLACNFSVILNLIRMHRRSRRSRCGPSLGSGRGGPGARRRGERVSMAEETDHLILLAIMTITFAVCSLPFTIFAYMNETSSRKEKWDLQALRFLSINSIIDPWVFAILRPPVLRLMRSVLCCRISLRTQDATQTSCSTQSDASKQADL
CHT allo act – allosterically activates the human high affinity choline transporter. Q9GZV3. CHT-expressing cells, membrane potential dye, choline EC20; stronger effect = higher value; LV-AA mutant CHT in HEK293 cells. B-score at 10 µM. hit rate 0.49% among 310,000. AID 488977;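 active = initial fluorescence not abnormally high and integrated response B-score, plate-corrected, over 3 SD above library mean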
EP2 modulator – modulators of human EP2 prostaglandin E2 receptor. P43116. EP2-expressing cells, cAMP HTRF FRET, PGE2 co-stimulation. hit rate 0.83% among 260,000. induction, % at 25 µM;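 active = compounds whose cAMP rise, as percent of the full-agonist control response, exceeds 60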;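 also: rat C6 glioma line stably carrying human EP2 under a CMV promoter; the protocol text gives 20 µM as final concentration; 100% = response of wells given 1 µM PGE2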
CHT activ conf – human CHT activation, confirmatory screen | CHT-expressing cells, membrane potential dye fluorescence (FDSS); % of choline EC20–EC90 response window; HEK293 expressing CHT LV-AA mutant; choline added at its EC20 | activation, % at 10 µM | AID 504833 | shares compounds with CHT allo act | hit rate 91% among 2,500;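 active = primary screen active, with duplicate mean activation above negative control mean plus 3 SD, cut at about 11% in these data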
HEK293 MP dye – counter-screen for CHT activators: effect in parental HEK293 cells; hit rate 62% among 2,500; membrane potential dye fluorescence (FDSS); measured after EC20 choline addition; shares compounds with CHT allo act; ratio readout change at 10 µM, hits read low;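 active = duplicate-averaged ratio beyond 3 SD from buffer wells, up or down, though filed actives are nearly all decreases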
* hit, by the source's call; ! = not active in a repeat. Compounds with a hit are over-represented: about 2.1% of the library has one in this group of screens.

Cn1c(=O)n(C)c2cc([N+](=O)[O-])c(N3CCN(C(=O)c4cccc(F)c4)CC3)cc21 was read as CHT inh inactive, PGE2 EP2 inh 2, CHT allo act inactive, EP2 modulator 14, CHT activ conf 26* and HEK293 MP dye -39*.
Cc1cc(N2CCC(N(C)C3CCCC3)CC2)nc2cc(O)ccc12 was read as CHT inh inactive, PGE2 EP2 inh 10, CHT allo act 12*, EP2 modulator 3, CHT activ conf 31* and HEK293 MP dye -73*.
`CCC[N+]1(CCC)CC2=Cc3c(ccc4ccccc34)CC2C1` (stereo unspecified) gave PGE2 EP2 inh 6 and EP2 modulator 28.
Cc1nn(CC(=O)NCc2ccncc2)c(=O)c2cc3sccc3n12 was read as EP2 modulator -37.
Screening O=C(CSc1nnc2c3c4c(sc3nc(Cc3ccccc3)n12)CCCC4)N1CCCC1 returned PGE2 EP2 inh 13 and EP2 modulator 23.
For Cc1ccc(-c2nc3ncccn3c2Nc2ccc3c(c2)OCCO3)o1 the results were CHT inh inactive, PGE2 EP2 inh 12, CHT allo act inactive and EP2 modulator -8.
`O=C(CSc1ncccn1)Nc1ncc(Cc2ccc(Cl)c(C(F)(F)F)c2)s1` gave PGE2 EP2 inh 12 and EP2 modulator -7.
Cc1ccc(C)c2c(N)c3c(nc12)CCCC3 (tested in a mixture with another compound) was read as PGE2 EP2 inh 21 and EP2 modulator -97.
Screening Cc1ccc(-c2csc(/C(C#N)=C(\O)CCl)n2)cc1 returned PGE2 EP2 inh 8 and EP2 modulator -50.
COc1cccc(C(c2nnnn2CCc2ccccc2)N2CCN(c3ccccc3)CC2)c1OC (stereo unspecified) was read as CHT inh inactive, PGE2 EP2 inh 14, CHT allo act 6.8*, EP2 modulator 23, CHT activ conf 21* and HEK293 MP dye inactive.
For CN1CCCCC1=NCCCn1cnc2c1c(=O)n(C)c(=O)n2C the results were CHT inh inactive, PGE2 EP2 inh 8, CHT allo act 7.2*, EP2 modulator 16, CHT activ conf 47* and HEK293 MP dye -49*.
Cc1ccc(-c2nnc(SCC(=O)Nc3ccccc3Br)o2)cc1 was read as PGE2 EP2 inh 11 and EP2 modulator -58.
Screening CC(=O)COc1ccccc1OC(=O)c1ccco1 returned CHT inh inactive, PGE2 EP2 inh 8, CHT allo act inactive, EP2 modulator -4, CHT activ conf -1 and HEK293 MP dye inactive.
`COc1ccc(CNc2nc3ccccc3n2CCN2CCCCC2)cc1` gave CHT inh inactive, PGE2 EP2 inh 9, CHT allo act inactive, EP2 modulator 16, CHT activ conf 26* and HEK293 MP dye -21*.
For Nc1c2c(nc3ccccc13)CSCC2 the results were CHT inh inactive, CHT allo act 6.3*, CHT activ conf 54* and HEK293 MP dye -55*.
For CSc1nnc(-c2ccc([N+](=O)[O-])cc2)o1 the results were CHT inh inactive, PGE2 EP2 inh 4, CHT allo act inactive and EP2 modulator 18.
For Cc1c(O)ccc2c(CN3CCN(CCO)CC3)cc(=O)oc12 the results were CHT inh inactive, PGE2 EP2 inh 9, CHT allo act 17*, EP2 modulator -4, CHT activ conf 66* and HEK293 MP dye -70*.
CNC(=S)N(CCN1CCOCC1)Cc1cc2cc3c(cc2[nH]c1=O)OCCO3 was read as PGE2 EP2 inh 8 and EP2 modulator 1.
Cc1nnc(C)c2c(C)n(Cc3ccc4c(c3)OCO4)c(C)c12 was read as CHT inh inactive, PGE2 EP2 inh 6, CHT allo act 8.1*, EP2 modulator 1, CHT activ conf 54* and HEK293 MP dye -45*.
Screening CC(=O)N(CCC(c1ccco1)C(C)C)Cc1ccc(Cl)cc1 (stereo unspecified) returned CHT inh inactive, PGE2 EP2 inh 1, CHT allo act 7.4*, EP2 modulator -4, CHT activ conf 26* and HEK293 MP dye inactive.
For CCN(CC)CCn1c(NCc2nc3ccccc3n2Cc2ccccc2)nc2ccccc21 the results were CHT inh inactive, PGE2 EP2 inh 5, CHT allo act 7.7*, EP2 modulator 36, CHT activ conf 44* and HEK293 MP dye inactive.
For FC(F)(F)c1cccc(OCc2nnc3n2CCC3)c1 the results were CHT inh inactive, PGE2 EP2 inh 10, CHT allo act inactive and EP2 modulator -8.
Cc1cc(N2CCOCC2)c2c(N)cc(C)c(C)c2n1 was read as CHT inh inactive, PGE2 EP2 inh 12, CHT allo act inactive, EP2 modulator 7, CHT activ conf 55* and HEK293 MP dye -73*.
Screening CCn1nnc(NC(=O)COc2ccc(C)cc2)n1 returned PGE2 EP2 inh 3 and EP2 modulator -32.
Screening COc1ccccc1NS(=O)(=O)c1cc([N+](=O)[O-])ccc1N/N=C/c1sc(N2CCOCC2)nc1-c1ccccc1 returned CHT inh inactive, PGE2 EP2 inh 3, CHT allo act inactive, EP2 modulator 48, CHT activ conf 23* and HEK293 MP dye inactive.
Screening O=C1C2CC=C(Cl)CC2C(=O)N1CCC[n+]1cccc2ccccc21 (stereo unspecified) returned CHT inh inactive, PGE2 EP2 inh 7, CHT allo act inactive, EP2 modulator 1, CHT activ conf 50* and HEK293 MP dye -25*.
COc1cc2c(cc1OC)-c1cc3ccc(OC)c(OC)c3c[n+]1CC2 was read as CHT inh inactive, PGE2 EP2 inh 16, CHT allo act inactive, EP2 modulator 0, CHT activ conf 36* and HEK293 MP dye -24*.
`Cn1c(=O)c2c(nc(N3CCOCC3)n2CCSc2ncccn2)n(C)c1=O` gave CHT inh inactive, PGE2 EP2 inh 10, CHT allo act 8.6*, EP2 modulator -5, CHT activ conf 75* and HEK293 MP dye -79*.
`CCc1ccccc1NC(=S)N(CCN(C)C)Cc1cc2cc(C)cc(C)c2[nH]c1=O` gave PGE2 EP2 inh 11 and EP2 modulator -94.
Screening CCN(CC)CCN1C(=O)C(=O)/C(=C(\O)c2cccc(OC)c2)C1c1cccnc1 (stereo unspecified) returned PGE2 EP2 inh 5 and EP2 modulator -39.
Screening CCOc1ccc2[nH]c(C(=O)N(C)C(C)Cc3ccccn3)c(C)c2c1 (stereo unspecified) returned PGE2 EP2 inh 8 and EP2 modulator -95.
